# High-throughput results as filed in PubChem.
# MITF primary: human MITF inhibition, primary screen; O75030; AlphaScreen MITF homodimerization, bead proximity signal; inhibition, % at 2.6 µM; hit rate 0.91% among 650,000; AID 1259374; in the data active = inhibition above about 50%;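 note: 0% = vehicle wells with protein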
# Target sequence (O75030 whole entry, looked up): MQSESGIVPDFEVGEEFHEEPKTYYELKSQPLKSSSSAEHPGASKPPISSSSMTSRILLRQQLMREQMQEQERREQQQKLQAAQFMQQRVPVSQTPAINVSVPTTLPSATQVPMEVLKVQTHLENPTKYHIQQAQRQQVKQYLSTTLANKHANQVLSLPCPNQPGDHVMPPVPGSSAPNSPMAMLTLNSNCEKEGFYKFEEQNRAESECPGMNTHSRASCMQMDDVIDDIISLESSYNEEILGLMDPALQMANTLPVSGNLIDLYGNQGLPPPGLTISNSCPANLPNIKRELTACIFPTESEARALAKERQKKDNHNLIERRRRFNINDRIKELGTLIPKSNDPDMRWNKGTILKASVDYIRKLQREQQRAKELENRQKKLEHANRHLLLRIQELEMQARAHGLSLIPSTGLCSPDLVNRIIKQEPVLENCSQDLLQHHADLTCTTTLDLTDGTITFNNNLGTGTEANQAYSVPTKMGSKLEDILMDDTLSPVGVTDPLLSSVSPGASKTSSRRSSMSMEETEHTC
# FBW7 act: activators of human E3 ligase FBW7; hit rate 0.13% among 650,000; Q969H0; normalized activity (activation), % at 26.1 µM; AlphaScreen FBW7–phospho-cyclin E peptide binding, activator screen; in the data active = normalized activity above about 1.9%;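 note: purified mutant Fbw7 with reduced substrate affinity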
# GPR151 activ: human GPR151 activation | hit rate 1% among 650,000 | PathHunter beta-arrestin GPR151 cells, luminescence | activation, % at 11.2 µM; in the data active = activation above about 4.9%;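 note: 0% = median of compound wells and 100% = cells with positive control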
# TEAD-YAP block: TEAD-YAP interaction inhibition. hit rate 1.4% among 640,000. inhibition, % at 9.12 µM. HEK-TIYL cells, TEAD-Gal4/YAP UAS-luciferase luminescence; in the data active = inhibition above about 32%;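 note: 0% = median of test compound wells and 100% = reference inhibitor wells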
# Active calls of the source: *. An excerpt weighted towards active compounds, which were near 3.5% of everything screened.
SMILES,MITF primary,FBW7 act,GPR151 activ,TEAD-YAP block
C[C@@H]1C[C@@H]2O[C@H]2C=CC=CC(=O)Cc2c(Cl)c(O)cc(O)c2C(=O)O1,-10,0,-1,52*
CNC1=C(N2CCCCC2)C(=O)c2ccccc2C1=O,13,1,-3,94*
c1cc(-n2cnc3c(Nc4ccc5c(c4)OCO5)nc(Nc4ccc(N5CCOCC5)cc4)nc32)cs1,17,0,0,42*
CCCC(=O)Nc1ccc(NC(=S)NC(=O)c2ccc(OC)cc2)cc1,8,0,-2,-11
CN1CCCN(Cc2ccccc2F)CC1,12,0,0,-1
CC1(C)CC(=O)c2cc(-c3ccccc3)n(-c3ccccc3F)c2C1,14,0,-1,8
COCC(C)n1c(C)cc(C(=O)COC(=O)c2c(OC)cccc2OC)c1C (stereo not drawn),10,0,-2,22
Fc1ccc(Cn2nnnc2C(c2ccc3ncccc3c2)N2CCCC2)cc1 (stereo not drawn),-6,0,1,-7
COc1ccccc1N1CCN(Cc2cc(Cl)c3cccnc3c2O)CC1,42,-1,-3,32*
O=C1C=C(Nc2cccc(C(=O)O)c2)c2ccccc2C1=O,3,0,1,2
CNC(=O)c1ccccc1Nc1cc(NC(=O)Cc2cccc(F)c2)ncc1C(F)(F)F,-5,1,-2,72*
COc1cc(-c2cnn3ccc(NCCO)nc23)ccc1O,-22,0,-1,1
CCn1c(/C=C/c2ccc(OC)cc2)nc2ccccc21,-7,0,-8,72*
CC(C)(C)NS(=O)(=O)c1cc(Br)cc2c1N(C(=O)C1CC1)CC2,-6,0,1,-5
O=C1NC(=O)C(=Cc2cccc(OS(=O)(=O)c3ccc(Cl)cc3)c2)C(=O)N1,-9,-1,2,-21
Cc1ccc2c(C)nc(N3CCCC(NCC4COc5ccccc5O4)CC3)nc2c1 (stereo not drawn),5,1.9*,0,-18
c1ccc(NNc2nc3ccccc3s2)cc1,10,0,-1,36*
Cc1ccc2c(c1)C(C)CC(C)(C)N2C(=O)CSc1ncccn1 (stereo not drawn),18,0,-1,-21
CCOC(=O)c1cnc2c(OC)cccc2c1NC1CCCCCC1,3,0,3,66*
COc1cccc(/C=N/NC(=O)c2cc(C(C)C)[nH]n2)c1O,16,0,0,49*
O=S(=O)(c1ccc(Br)cc1)N1CCN(Cc2ccc(F)cc2)CC1,6,1,-2,8
Cc1ccn2cc(C(=O)Nc3cccc(F)c3)nc2c1,22,0,-5,58*
CC(C)N(CCNc1nc(-c2ccc(N3CCOCC3)nc2)nc2c1ncn2-c1ccsc1)C(C)C,6,0,0,43*
Cc1cc(C)c(NC(=O)C(C)Sc2nc3ccc(NC(=O)Cc4cccc5ccccc45)cc3s2)c(C)c1 (stereo not drawn),15,0,0,7
Cc1cc(C)c(NC(=O)Cn2cnc3ccccc32)c(C)c1,2,0,3,42*
SMILES,MITF primary,FBW7 act,GPR151 activ,TEAD-YAP block
c1ccc(Nc2nc(-c3ccc(N4CCOCC4)nc3)nc3c2ncn3-c2ccccc2)cc1,5,0,0,-1
COc1ccc(N2CCN(S(=O)(=O)c3ccccc3F)CC2)cc1,6,0,-1,4
COc1ccc(CCNC(=O)c2csc(Nc3ccc(N4CCOCC4)cc3)n2)cc1,14,0,1,71*
COc1cc(C(=O)Nc2sc3c(c2C#N)CCC(C)C3)c(Br)c(OC)c1OC (stereo not drawn),4,0,0,34*
O=C(CCc1nc2cccnc2n1Cc1cccs1)Nc1ccc2c(c1)OCCO2,-16,0,0,-9
O=C(Nc1cc(C(F)(F)F)ccc1Cl)c1cc([N+](=O)[O-])ccc1Cl,-6,0,0,-3
O=C(Nc1ccc(-c2nc3cccnc3s2)cc1)C1CC1,10,0,-4,75*
N=C1C(c2nc3ccccc3s2)=C(O)CN1/N=C/c1ccc(O)c(O)c1O,56*,0,-1,-11
CCN1CCCC1CNC1CCN(c2ccc(NC(=O)c3cccc(Cl)c3)cc2)CC1 (stereo not drawn),-5,0,0,-18
O=C(O)CCCN1C(=O)/C(=C\c2ccc(OC(F)F)cc2)SC1=S,8,0,2,59*
O=C(Nc1ccccc1O)c1ccc(N2C(=O)C3C4C=CC(C4)C3C2=O)cc1 (stereo not drawn),-2,0,1,-126
COc1cccc(/C=N/NC(=O)c2ccc(O)cc2O)c1O,31,-1,-1,42*
CC(C)n1cnc2c(NC3CCN(Cc4ccccc4)CC3)nc(-c3ccc(C(N)=O)cc3)nc21,-8,0,-2,92*
Cn1nc(SCC(=O)Nc2ccc(S(N)(=O)=O)cc2)sc1=NCc1ccccc1,3,0,-1,3
Cc1c(C(=O)Nc2ccc3c(c2)OCO3)oc2ccc3c(c12)C(=O)CC(C)(C)O3,1,0,0,42*
CC(=O)Nc1ccc(-n2c(C)cc(C=C3C(=O)c4ccccc4C3=O)c2C)cc1,6,0,-2,83*
COc1cc(NC(=O)c2cccc(-c3ccc(C(N)=O)cc3)n2)cc(OC)c1OC,-9,0,-1,35*
Cc1ccc(NC(=O)c2c(N)sc3c2CCCC3)cc1C,20,0,0,-18
CC(=O)c1cccc(N(CC(=O)NCCSCc2ccccc2C)S(C)(=O)=O)c1,9,0,-1,1
Cc1ccc(NC(=O)c2ccccc2NC(=O)Cc2ccccc2)c(C(=O)c2ccccc2)c1,-1,0,1,-2
COc1cc([N+](=O)[O-])ccc1-c1ccc(/C=C2\NC(=S)NC2=O)o1,0,0,2,1
CNC(=O)c1ccc(-c2ccccc2OC)nc1N(C)C,11,0,-1,-12
CCC(=O)NC(c1ccc(OC)c(OC)c1)c1cc(Cl)c2cccnc2c1O (stereo not drawn),28,0,0,46*
Cc1nnc2n1CCN(C(=O)/C(F)=C/c1ccccc1)CC2,-4,1.9*,0,-5
COCCN(Cc1cccc(OC)c1)C(=O)c1nc2ccc(-c3cn[nH]c3)cc2s1,4,0,1,-9
